# In article PMC12136788:
# Positions count from the first letter of the chain named. The full ranking holds about 5,800 sequences; the median of “enrichment r” is about 0.68, and the highest 2% start at about 11. Only a selection was taken, and the highest values are over-represented in it overall.
# T1: UNK ZnF1-6 (called full-length) (human, UniProt Q9C0B0 30-357)
# T1 sequence: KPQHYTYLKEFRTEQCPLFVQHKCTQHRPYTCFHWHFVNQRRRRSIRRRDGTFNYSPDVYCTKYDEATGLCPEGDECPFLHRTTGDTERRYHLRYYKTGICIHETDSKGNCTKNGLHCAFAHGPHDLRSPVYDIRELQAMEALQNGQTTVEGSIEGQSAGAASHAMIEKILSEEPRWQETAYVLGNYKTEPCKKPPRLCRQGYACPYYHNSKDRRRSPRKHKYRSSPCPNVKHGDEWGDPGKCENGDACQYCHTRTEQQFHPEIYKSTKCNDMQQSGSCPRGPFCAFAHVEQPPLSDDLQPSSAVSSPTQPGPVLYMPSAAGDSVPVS
# B1: chr2:96185838:96185916:-|3pUTR|ENSG00000084090|msi1_unk|FALSE|overlapping (ssRNA)
# RNA: GGGAGUUCUACAGUCCGACGAUCUGGGAGACUAAUCCUUUUAGAUAGUAGCUUUUUGAUGCUCAAAACAUCACAUUUAAAUUUAGUUUAAAAAUUUUUUAACUUUUGUGUCAAAUAGGAGUUGAGGAAUUGAGCAGGAUUCUACAACAGAGGAUUGAGCAUCA
# B2: chr16:2708819:2708933:+|3pUTR|ENSG00000167977|unk|FALSE|unique (ssRNA)
# RNA: GGGAGUUCUACAGUCCGACGAUCCUCUCUGGGGAGCUGCUGGCCGCUUAGCGUUGUUUGAUUUUUGACCUUGACAUAGUAGAUAGGCUUGUGGUUUUUUUAAUUUAAAGAUAUUAAGACUUAAUUCACUAAAAUUUAUUCUAACAACAGAGGAUUGAGCAUCA
# B3: chr2:216672738:216672882:-|3pUTR|ENSG00000115461|msi1|FALSE|unique (ssRNA)
# RNA: GGGAGUUCUACAGUCCGACGAUCUUCUCUUAGGCUUUUGUUUCUAUUUCAAACAUACUUUCUUGGUUUUCUAAUGGAGUAUAUAGUUUAGUCAUUUCACAGACUCUGGCCUCCUCUCCUGAAAUCCUUUUGGAUGGGGAAAGGCAACAGAGGAUUGAGCAUCA
# B4: chr5:6669452:6669553:+|3pUTR|ENSG00000145545|unk|FALSE|unique (ssRNA)
# RNA: GGGAGUUCUACAGUCCGACGAUCCAUCUCAUCUGGAGUUUUUAAAUGCCAUUUGUUUCAGUUGUCUUUAACAACAUAAUAAAUAGACUUUGCCAUUUAACAAGGUAGCUCAAAUUCUUUUACUAAUUGUUACAUCGAAACAUUCAACAGAGGAUUGAGCAUCA
# B5: ENSG00000168615:stop:overlap|stop_codon|ENSG00000168615|stop_codon|NA|stop_codon (ssRNA)
# RNA: GGGAGUUCUACAGUCCGACGAUCCUGGCCAGAAUACCCAAAAUAAUUGGCAGAUGUCAAAUUUGGCUUUCUGUGUUUAUUACUAGAGCAUAAACAUUUCUAGUUUUGUUUGAGUGUUUUACAGUCCUUUUUGGCAGUUAGGUACAACAGAGGAUUGAGCAUCA
# B6: chr16:2708819:2708933:+|3pUTR|ENSG00000167977|unk|total|mutant (ssRNA)
# RNA: B2 RNA with U48C, A49C, U76C, A77C, U79C, A80C, U83C, A84C
# B7: chr10:98383567:98383797:-|three_prime_utr|ENSG00000119943|control|control|control (ssRNA)
# RNA: GGGAGUUCUACAGUCCGACGAUCCCACCCCUGAAUUCCAAGUGCUCCAUUGGAUCAGCUUCCCAGGAAGUUCAGCUUCGGGUUAGUACAUAAGGCCACCACAAUGCUCAAGAAAUUAUUUUAGAAAAAACGUACGAGUUACAUCAACAGAGGAUUGAGCAUCA
# B8: chr12:103777333:103777434:-|3pUTR|ENSG00000111696|msi1|total|mutant (ssRNA)
# RNA: GGGAGUUCUACAGUCCGACGAUCUCCUGAACAUUUACGGGCUAUGCAUUGGGAACUGCAGGGGCACAGUGAUGGGCAAAGAUCCGCUGCUUCCAGAAGGCUGAUUUCGUGGGCUCCACAAUGGUAAAACGCUGCUGUGAGUGGCAACAGAGGAUUGAGCAUCA
# B9: chr21:14371318:14371404:-|3pUTR|ENSG00000155304|msi1_unk|total|mutant (ssRNA)
# RNA: GGGAGUUCUACAGUCCGACGAUCUAUGAAUAACAAUCUGAAGUCUUUUCAUAAAAAAAAUUAAUAAACUUCCGUUGUACAUUCCGCCAGUGUUAUUUGAAGUAUGUAACUUUUAAAAUAUUAAGUGUCUUGUAUGAUCCGAAUCAACAGAGGAUUGAGCAUCA
# B10: chr14:100278170:100278208:+|3pUTR|ENSG00000100811|msi1_unk|FALSE|overlapping (ssRNA)
# RNA: GGGAGUUCUACAGUCCGACGAUCGCUAUCUUAAUUUUGGUUGUAUUCUUUGAUGUUAACACAUUUUGUAUAAUUGUAUCGUAUAGCUGUAUUGAAUCAUGUAGUAUCAAAUAUUAGAUGUGAUUUAAUAGUGUUAAUCAAUUUCAACAGAGGAUUGAGCAUCA
# B11: chr10:121957106:121957207:-|3pUTR|ENSG00000107672|msi1|FALSE|bound_elsewhere (ssRNA)
# RNA: GGGAGUUCUACAGUCCGACGAUCUGUAUCGUACAUAUUGUAUGAUUCAACAUUUUUAAAGGCAGAUUGUUUUUAGUAAAAUGUAGCUUUUGAUAGUUAAUAAAUUUGUCAUGGUUGUCUUUGAUUAAAGGAAACUCACCGCCACAACAGAGGAUUGAGCAUCA
# B12: chr4:56502255:56502306:+|3pUTR|ENSG00000174780|msi1_unk|FALSE|overlapping (ssRNA)
# RNA: GGGAGUUCUACAGUCCGACGAUCAUUUCAGCUGGAGUCUGAAGAUACUUGUUUCUGUUCAAGUCCCACUUUAAAUUAUGUCUUAGGAGACUGAAAGUGGAAUCUUCUGAGCAUUCCUAAAUAUCUGCUUAGAAAUAUCAUGUGCAACAGAGGAUUGAGCAUCA
# B13: chr5:160402147:160402258:-|3pUTR|ENSG00000164609|unk|FALSE|unique (ssRNA)
# RNA: GGGAGUUCUACAGUCCGACGAUCAUGGUUUACAUUACCGUUUGUUUUCAUUGUGAUUGCCCCUAUGUAACAAUCAUGAAUAUUAGAUUUUUUAAAUUGUAGAAUAUCCUAAUAUUUAUAGCCAGCAGCUGUUACUUUGUUUGUCAACAGAGGAUUGAGCAUCA
# B14: chr7:152122106:152122213:+|3pUTR|ENSG00000178234|unk|total|mutant (ssRNA)
# RNA: GGGAGUUCUACAGUCCGACGAUCAGUGGUUUUUAUCUGAUCAGGAACUUGUCAUGAUUUCCUUUCUCCGACUUCACCGGAGACCGUGCUUUAAAAAAAAAAAAAACUUCUAUUAUUUGUUCCGUAUGUUGUAAGCCGAUCAUUCAACAGAGGAUUGAGCAUCA
# B15: chr11:101890673:101891278:-|three_prime_utr|ENSG00000187151|control|control|control (ssRNA)
# RNA: GGGAGUUCUACAGUCCGACGAUCGUAAUGCAAGUUCUACAAUGAUAAUAUAUUAAAGAUUUUUAAAAGUUUAUCUUUUCACUUAGUGUUUCAAACAUAUUAGGCAAAAUUUAACUGUAGAUGGCAUUUAGAUGUUAUGAGUUUCAACAGAGGAUUGAGCAUCA
# B16: chr7:152122106:152122213:+|3pUTR|ENSG00000178234|unk|FALSE|unique (ssRNA)
# RNA: B14 RNA with C67U, C68A, C76U, C77A, C83U, C84A, C121U, C122A, C135U, C136A
# Target: T1, UNK ZnF1-6 (called full-length)
# Assay: nsRBNS (natural sequence RNA bind-n-seq); RBNS binding buffer (assumed for nsRBNS): 25 mM Tris pH 7.5, 150 mM KCl, 3 mM MgCl2, 0.01% Triton X-100, 500 ug/ml BSA, 20 U/ml SUPERase-In, 4 C; UNK is unkempt and MSI1 is Musashi-1; names of the RNAs are library labels; protein concentration not given here; high values mean tight binding
row,Binder,binding signal [enrichment R]
1,B1,27.5
2,B2,14.8
3,B3,5.21
4,B4,0.535
5,B5,0.532
6,B6,2.05
7,B7,2.25
8,B8,0.856
9,B9,0.702
10,B10,14.1
11,B11,13.5
12,B12,0.869
13,B13,5.04
14,B14,0.949
15,B15,5.03
16,B16,35
